From PubChem
Rows were chosen to be rich in hits. Some 4.6% of all compounds tested hit in one or more screens of this group.
TIM10 inh = inhibits growth of TIM10 yeast strain; 330,000 tested, 1.4% active; inhibition, % at 10 µM; S. cerevisiae TIM10 strain growth, BacTiter-Glo luminescence, 24 h;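 active = inhibition of 40% or more at the single tested concentration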;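 note: wild-type TIM10 isogenic control strain grown at permissive 25 °C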
tim10-1 inh = inhibits growth of tim10-1 mutant yeast; S. cerevisiae tim10-1 ts strain growth, BacTiter-Glo, 24 h; inhibition, % at 20 µM; 330,000 tested, 2.2% active;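 active = inhibition of at least 40%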;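 note: mutant grown at 25 °C; 0% = DMSO wells with yeast and 100% = wells holding no yeast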
NALP3 yeast inh = blocks the NALP3 inflammasome reconstituted in yeast | Yeast reconstituted NLRP3/ASC/caspase-1, beta-gal luminescence, 24 h | inhibition, % at 10 µM | 330,000 tested, 0.39% active | AID 2825;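 active = inhibition of 50% or more; inactive = inhibition below 50%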;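 note: plate controls were induced DMSO wells for no effect and uninduced yeast grown without galactose for full effect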
tim23-1 inh = inhibits growth of tim23-1 mutant yeast; S. cerevisiae tim23-1 growth, BacTiter-Glo luminescence, 24 h; inhibition, % at 20 µM; 330,000 tested, 1.3% active; AID 463212;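 active = growth inhibition of the mutant yeast at or above 50%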;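 note: temperature-sensitive mutant grown at 25 °C; plate controls were DMSO-treated mutant yeast for no effect and medium wells lacking yeast for full effect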
SKKanGAS inh = SKKanGAS growth inhibition | S. pyogenes SKKanGAS, kanamycin growth, BacTiter-Glo, 6 h | inhibition, % at 7.5 µM | 300,000 tested, 1.3% active;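 active = mean replicate score, as percent of positive control median, at least 50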;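 note: strain carries kanamycin resistance gene driven by streptokinase promoter and grows in 40 µg/ml kanamycin; loss of luminescence reflects streptokinase promoter inhibition or plain growth inhibition; 0% = median of DMSO wells and 100% = positive control at its reference dose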
tim10-1 conf = confirmation of tim10-1 mutant yeast growth inhibitors; 7,400 tested, 56% active; S. cerevisiae tim10-1 ts strain growth, BacTiter-Glo, 24 h; inhibition, % at 20 µM; shares compounds with tim10-1 inh;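 active = inhibition of yeast growth at or above a set limit in either of two repeat tests at 20 µM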;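 note: tim10-1 mutant grown at permissive 25 °C to find synthetic lethal compounds; 0% = DMSO yeast wells and 100% = medium wells without yeast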
Numbers without * were called inactive; · = no result shown.

SMILES	TIM10 inh	tim10-1 inh	NALP3 yeast inh	tim23-1 inh	SKKanGAS inh	tim10-1 conf
N/C(=N\OC(=O)c1cccc(Cl)c1)c1ccncc1	20	42*	2	22	-12	30*
O=[N+]([O-])c1ccc(CP(=O)(c2ccccc2)c2ccccc2)cc1	4	23	-6	7	3	·
Cc1nc2sccn2c(=O)c1S(=O)(=O)N1CCN(c2cccc(C(F)(F)F)c2)CC1	29	42*	-7	38	0	27
C/C(=N\NC(=O)COc1ccc(C(C)(C)C)cc1)c1ccc2c(c1)OCCO2	16	41*	3	25	-1	20
CCN(CC)S(=O)(=O)c1ccc(N(C)C)c(NC(=O)CSCc2c(C)noc2C)c1	12	28	18	18	-7	·
Cc1sc(NC(=O)c2ccco2)c(C(c2ccc(F)cc2)N2CCN(C)CC2)c1C (configuration not stated)	35	56*	-1	18	3	30
Cc1ccc(CNC(=O)[C@]2(C)CCC[C@@]3(C)C4CC[C@@]5(C)C[C@]4(CCC32)CC5=O)cc1 (some centres not stated)	-41	-37	35	6	·	·
COC(=O)n1c(=O)oc2ccc(S(=O)(=O)N3CCCCC3)cc21	10	-3	-2	2	-6	·
C/C(=N\NS(=O)(=O)c1ccc(C(C)(C)C)cc1)c1ccccc1	29	42*	-12	49	-3	43*
Cc1ccccc1NS(=O)(=O)c1cc(C(=O)Nc2cccc([N+](=O)[O-])c2)ccc1C	-3	-3	-5	1	2	·
C/C(=N\Nc1cc(C)nc(-c2ccccc2O)n1)c1ccccc1	18	22	13	5	23	·
Cc1ccccc1NC(=O)CCS(=O)(=O)c1ccc(Br)s1	3	-3	3	12	6	·
Cc1nc2ccc(S(=O)(=O)c3ccc4nc(C)[nH]c4c3)cc2[nH]1	-5	-24	14	-4	-1	·
O=C1C2C3C=CC(C3)C2C(=O)N1CCN1CCN(S(=O)(=O)/C=C/c2ccccc2)CC1 (configuration not stated)	16	42*	15	20	6	23
CCC1CCCCN1c1nc(-c2ccncc2)nc2ccccc12 (configuration not stated)	27	50*	1	43	-10	38*
COc1ccc(/C=C2\CCC/C(=C\C=N\N(C)C)C2=O)cc1	31	26	-9	31	6	·
CCCOc1ccc(N2C(=O)CC(NCC(=O)OCC)C2=O)cc1 (configuration not stated)	30	18	10	16	3	·
COc1ccc(N2CCN(c3oc(Cc4ccccc4)nc3C#N)CC2)cc1	12	40*	15	37	-1	26
O=C(/C=C/c1ccc(Cl)cc1Cl)N1CCN(c2ccc([N+](=O)[O-])c(N3CCOCC3)c2)CC1	13	42*	6	13	40	16
COC(=O)C1=C(C(=O)OC)C(c2ccc(OC)c(OC)c2)c2sc(=O)[nH]c2S1 (configuration not stated)	-1	28	5	22	1	·
CCCCN(CCCC)C(=O)c1cc(Cl)ccc1[N+](=O)[O-]	-14	9	-37	28	0	·
COc1ccc(OCC(O)CNCCOc2ccccc2OC)c(C(C)(C)C)c1 (configuration not stated)	20	6	28	2	1	·
O=C1c2ccccc2C(=O)C1c1ccccn1	-19	-25	13	-4	-11	·
CCc1nn(C(C)C(=O)NC2CCCCCC2)c(=O)c2cc3occc3n12 (configuration not stated)	4	41*	-3	34	-2	-7
Cc1ccccc1CSCC(=O)N1CCN(c2ccccc2)CC1	10	44*	-9	27	-3	23
SMILES	TIM10 inh	tim10-1 inh	NALP3 yeast inh	tim23-1 inh	SKKanGAS inh	tim10-1 conf
CC1(C)Cc2ccccc2-c2n[nH]c(=S)n21	25	56*	17	25	-3	1
Cc1cc(NC(=O)c2noc3c2CCCC3)nn1Cc1ccc(Cl)cc1	17	45*	16	27	4	22
Oc1ccc2ccccc2c1-c1sc(Nc2ccccc2)n[n+]1-c1ccc(F)cc1	25	16	25	26	9	·
Cc1ccc(NC(=O)c2ccc(NS(=O)(=O)/C=C/c3ccccc3)cc2)nc1	15	20	23	33	24	·
CCCC(=O)Nc1c(-c2cccc(OC)c2)c(=O)c2ccccc2n1C	2	16	12	18	-5	·
O=C(NCCO)c1cc2c([nH]c3ccccc32)c(-c2ccccc2)n1	15	43*	11	23	1	14
O=C(Nc1nc2ccccc2[nH]1)c1ccccc1F	33	46*	26	50	80*	30
Cc1ccc(NC2=C(NCCO)C(=O)c3ccccc3C2=O)cc1	19	43*	8	27	2	12
CN1N=C(c2ccc(Cl)cc2)CC(c2ccc(Cl)cc2)C1=O (configuration not stated)	12	42*	25	40	-2	29
Cc1ccc(S(=O)(=O)NCc2ccccc2)cc1C(=O)NCC(C)(C)N1CCOCC1	-7	-19	19	-12	1	·
O=C(Nc1ccc2nc3n(c(=O)c2c1)CCCCC3)C(=O)N1CCN(c2ccccc2F)CC1	7	6	27	14	-2	·
CCCC(=O)Nn1cnc2c(c1=O)C1(CCCC1)Cc1ccccc1-2	25	45*	14	35	2	36*
COc1ccc(-c2cc(C(=O)N3CCCCCC3)c3cc(C)ccc3n2)cc1	9	40*	27	44	-7	22
CCCCOC(=O)CSc1nc(N)c(C#N)c(-c2ccc(OCC)cc2)c1C#N	5	14	12	7	-2	·
CCOc1cc(C(=O)Nc2ccc(C(=O)NCCN(CC)CC)cc2)ccc1OCC(=O)N1CCOCC1	8	16	6	13	·	·
Cc1cc(SCC(=O)OCC(=O)N(CCC#N)c2ccccc2)nc2ccccc12	14	9	27	9	-11	·
COc1ccc(/C=C/CN2CCC(CO)(Cc3ccccc3Cl)CC2)cc1	13	24	37	14	4	·
CCN(CC)S(=O)(=O)c1cc(OC)ccc1N=Nc1ccc(O)c2ncccc12	23	44*	30	39	68*	42*
CCn1c(=O)n(CC)c2cc(N3CCCC3)c(NC(=O)c3cc(Br)ccc3OC)cc21	4	44*	9	40	65*	-3
CC(=O)c1ccc(OCCOc2ccc([N+](=O)[O-])cc2)cc1	5	18	28	38	-8	·
Cc1ccc(S(=O)(=O)N2CCCCC2)cc1NC(=O)C1CCC1	5	12	10	3	·	·
CC(C)(Oc1ccc(Cl)cc1)C(=O)O/N=C(\N)c1ccncc1	5	47*	31	3	2	3
CC(NC(=O)c1ccccc1)c1nnc(SCC(=O)Nc2nnc(C3CC3)s2)n1C (configuration not stated)	-6	1	18	4	24	·
